Sampled rows, rich in hits. Any-hit rate of the full collection: about 10%.
Pf growth 96h – inhibits malaria parasite growth, 96 h. hit rate 6.9% among 320,000. Potency, µM (titrated, usually from 28.7 µM), hits mostly inhibitors. P. falciparum luciferase reporter growth, 96 h
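Cell-based qHTS: luciferase-tagged P. falciparum in erythrocytes (2% hematocrit, 0.05% parasitemia final) incubated with compounds for 96 hours, 37 C, 5% CO2; luciferase detection reagent then added and luminescence measured.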
Pf growth 48h – P. falciparum growth inhibition at 48 hours (one generation); hit rate 5.9% among 310,000; AID 504832; P. falciparum luciferase growth in erythrocytes, 48 h; Potency, µM (top dose mostly 28.7 µM), most hits filed as inhibitors
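Luminescence readout; reporter = integrated firefly luciferase in P. falciparum. RBC culture at 2% hematocrit, 0.1% parasitemia final, 37 C/5% CO2; decreased signal taken as growth inhibition.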
NS1 inh – influenza NS1 inhibition; Potency, µM (series often up to 46.1 µM); hit rate 0.4% among 270,000; AID 2326; calls by dose curve; further: actives are rising curves; nearly all actives have a fitted effect of over 50% in size
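In this qHTS, NS1 from influenza A is expressed in budding yeast, where it slows growth. Cells are switched from glucose to 2% galactose medium (pH 6.0, -URA), treated with compound, and growth recovery is read at OD600.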
SARS PLpro yeast – blocks SARS-CoV papain-like protease in a yeast assay; S. cerevisiae expressing SARS-CoV PLpro, growth rescue; Potency, µM (highest dose often 32.9 µM), actives largely listed as activators; hit rate 0.19% among 330,000; calls by dose curve; further: nearly all actives have a fitted effect of over 55% in size
Hits are given with their value; . = inactive; ? = inconclusive; / = not tested or not shown; [ ] = another dose, or the depositor's remark. Unless noted, the call rests on the fitted dose curve; in most records, active means well fitted inhibition curve with a large enough effect; inconclusive means small, poorly fitted or top-dose-only effect, or another doubt; inactive means no such curve, though single readings can be large or run the other way.

SMILES	Pf growth 96h	Pf growth 48h	NS1 inh	SARS PLpro yeast
O=C(C[n+]1cc(-c2ccc(Br)cc2)n2c1CCCCC2)c1ccccc1	?	1.7µM	/	.
O=C(Cn1cncn1)N/N=C/c1cc([N+](=O)[O-])ccc1O	?	?	.	.
CC(=O)SC[C@@H](Cc1ccccc1)C(=O)NCC(=O)OCc1ccccc1	.	.	/	/
COc1cccc(NC(=O)CSc2ccc(-c3sc(C)nc3C)nn2)c1	?	?	.	.
Cc1ccc2cc(C#N)c(N3CCN(C(=O)c4ccccc4)CC3)nc2c1	?	?	.	.
O=C1CCCN1C(=O)CSc1ncnc2sccc12	.	?	/	.
N#Cc1ccc(-c2csc(NC(=O)/C=C/c3cccs3)n2)cc1	10µM	?	.	.
C#CCOCCOCCOCCNc1nc(N2CCN(C(=O)[C@H]([C@@H](C)O)n3cc(CCCCN)nn3)CC2)nc(N2CCN(C(=O)[C@H](CCCCN)n3cc(CCC(=O)O)nn3)CC2)n1	.	.	/	.
Cc1cc(CN2CCCC(C(=O)Nc3cccc(-n4cccn4)c3)C2)cc(C)c1O (stereo not drawn)	.	?	.	.
COc1cccc(C2c3[nH]c4ccccc4c3CCN2Cc2cnc(C)s2)c1OC (stereo not drawn)	?	2.3µM	.	.
Cc1oc(-c2ccc(Cl)cc2)nc1CN1CCC(C(=O)NCCCN2CCOCC2)CC1	?	?	.	.
O=C(CCC(=O)N1CCN(c2ccccn2)CC1)c1ccc(Cl)s1	.	.	/	.
COc1cccc(Cn2c(Oc3ccccc3)nc3c2c(=O)n(C)c(=O)n3C)c1	?	0.66µM	.	.
Cc1c(NC(=O)Nc2cccc(Cl)c2Cl)c(=O)n(-c2ccccc2)n1C	.	.	.	.
Cc1ccc(S(=O)(=O)CC(=O)Nc2ccc3nc(C)sc3c2)cc1	.	.	.	.
CCOc1ccc(S(=O)(=O)N(CC)CC(=O)N2CCCC2)cc1	.	.	.	.
CCOc1cc(CNCCCN2CCOCC2)cc(Br)c1OCC(=O)Nc1cccc(C(F)(F)F)c1	0.66µM	1.2µM	.	.
O=C(Nc1ccc(Br)cc1)C1CCCN1S(=O)(=O)c1cccs1 (stereo not drawn)	3.7µM	/	.	.
Cc1onc(-c2ccccc2)c1C(=O)N1CCN(C/C=C/c2ccccc2)CC1	2.1µM	/	.	.
NC(=O)N/N=C/c1cn(-c2ccccc2)nc1-c1ccccc1	?	.	/	.
CCC1Sc2ccc(S(=O)(=O)CCC(=O)N3CCc4ccccc43)cc2NC1=O (stereo not drawn)	.	.	.	.
COc1ccccc1CC(=O)c1ccc(OCc2ccccc2)cc1	.	.	/	.
CCC1(C)NC(=O)N(CC(=O)Nc2cc(C)on2)C1=O (stereo not drawn)	/	/	/	.
COCCCNc1nc(-c2ccncc2)nc2ccccc12	.	?	.	.
COc1ccc(N(CC(=O)NCc2ccncc2)S(=O)(=O)c2ccc(C)c([N+](=O)[O-])c2)cc1	.	1.85µM	.	.
SMILES	Pf growth 96h	Pf growth 48h	NS1 inh	SARS PLpro yeast
CCCC(C)NC(=O)c1ccc(OCc2ccc(Cl)cc2)c(OC)c1 (stereo not drawn)	?	.	.	?
Cc1nc2c(C(=O)NCCc3ccccc3Cl)c[nH]n2c(=O)c1Cl	10.4µM	.	.	.
O=C(c1ccco1)c1cn(CC(=O)N2CCCCC2)c2ccccc12	1.7µM	.	.	.
CCOC(=O)CCCCCC(=O)Nc1ccc2c(c1)C(=O)N([C@H](C)CO)C[C@@H](C)[C@H](CN(C)S(=O)(=O)c1cn(C)cn1)O2	/	/	/	.
Cc1ccc(NC(=O)O/N=C/c2ccc(F)cc2)cc1	5.86µM	.	.	.
COc1ccc(-c2noc(CNC(=O)CCN3C(=O)[C@H]4CC=CC[C@H]4C3=O)n2)cc1	11.7µM	.	.	.
COC(=O)CN(C(=S)Nc1ccc(F)cc1)C1CC(=O)N(c2ccccc2)C1=O (stereo not drawn)	.	10µM	.	.
COc1ccc(NC(=O)C2CCCN2S(=O)(=O)c2cccs2)c([N+](=O)[O-])c1 (stereo not drawn)	.	?	/	.
CCOc1ccc(OCCSc2nc3ccccc3c(=O)[nH]2)cc1	.	/	.	.
CC1(C)Cc2c(sc3[nH]c(=S)n(Cc4ccco4)c(=O)c23)CO1	2.6µM	.	.	.
COc1ccc(NC(=O)c2cc(Br)ccc2Cl)c([N+](=O)[O-])c1	.	.[5.75 µM]	/	.
Cc1ccccc1NC(=O)Cc1nnc(SCC(=O)NC2=NCCS2)n1C	?	.	.	.
O=C(NNC(=O)C1CCN(C(=O)Nc2ccccc2)CC1)c1ccc([N+](=O)[O-])cc1	.	.	/	.
c1ccc2c([C@@H]3CCN(CCN4CCOCC4)C3)c[nH]c2c1	/	/	.	/
Cc1nc(C)c(CC(=O)N2CCc3c([nH]c4ccccc34)C2c2ccccn2)s1 (stereo not drawn)	10µM	?	.	.
CCO[C@@H]1OC(C(=O)N2CCOCC2)=C[C@H](c2cn(C(C)=O)c3ccccc23)[C@H]1CCCO	.	.	.	.
N#Cc1cc([N+](=O)[O-])ccc1NC(=O)CSc1n[nH]c(=O)[nH]c1=O	/	/	/	.
CCCCNC(=O)N1CCN(c2ccnc3cc(Cl)ccc23)CC1	3.7µM	4.65µM	.	.
CCCCNC(=S)N=Nc1c(O)[nH]c2ccccc12	9.3µM	?	/	.
O=C(Cn1cnc([N+](=O)[O-])n1)N/N=C/c1cc(Cl)ccc1O	?	?	/	.
C/C=C(/C)C(=O)Nc1cccc(C2=NOC3(C2)C[C@H](C(N)=O)N(C(=O)Cc2ccc([N+](=O)[O-])cc2)C3)c1 (stereo partly drawn)	?	12µM	.	.
O=C(c1cc(COc2ccc(F)cc2Cl)on1)N1CC2C[C@@H]3CC1C[C@H](C2)C3	.	.	.	.
Cc1ccc(S(=O)(=O)c2cnc(-c3ccccc3)nc2N2CCCCC2)cc1	.	13.1µM	.	.
COc1ccc(CCN2CC(C(=O)N(C)CCc3cn[nH]c3)CCC2=O)cc1 (stereo not drawn)	?	.	.	.
COc1cc(CC(=O)OCC(=O)NC2CCCCCC2)cc(OC)c1OC	/	/	/	.
SMILES	Pf growth 96h	Pf growth 48h	NS1 inh	SARS PLpro yeast
CCC(=O)N(CC)c1nc(-c2cc(OC)ccc2OC)cs1	.	12µM	.	.
COC(=O)c1cc(NC(=O)c2cc(-c3ccccc3Cl)oc2C(F)(F)F)ccc1N1CCOCC1	?	?	.	.
O=C(N/N=C/c1cc([N+](=O)[O-])ccc1O)c1cccc2ccccc12	.	13.1µM	.	?
CCN1C(=O)[C@H]2[C@@H](c3ccc(-c4ccccc4)cc3)N3CCCC[C@@]3(C(=O)OC)[C@H]2C1=O	?	10µM	/	.
COc1ccc(S(=O)(=O)CC2(O)CCN(C(=O)CC(C)C)CC2)cc1	.	9.3µM	/	.
CC1CN(C(=O)c2cccc(S(=O)(=O)N3CCN(c4ccccc4)CC3)c2)CC(C)O1 (stereo not drawn)	.	.	/	.
Cn1c(=O)c2c(SCC(=O)N3CCOCC3)nc(-c3ccccc3F)nc2n(C)c1=O	?	?	.	.
C=C(C)COc1ccc(-c2ncncc2-c2ccccc2)c(O)c1	13µM	9.3µM	.	.
COC(=O)c1c(NC(=O)CN2CCC(C(N)=O)CC2)c2c(C)cccc2n1C	.	/	?	.
CCc1ccc(-c2cc(C)no2)cc1S(=O)(=O)Nc1ccc(C)cn1	13.1µM	.	.	.
O=C(COC(=O)c1ccc([N+](=O)[O-])o1)NC1CCCc2ccccc21 (stereo not drawn)	/	/	/	.
